Test results as given in PubChem BioAssay (NCI).
This is part of a sample that, as a whole, favours compounds with a hit. Of some 83,000 tested, about 20% had one in any assay.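 Step 1: grow cells in 96-well plates. Step 2: add test compound at a single concentration. Step 3: incubate 48 h. Step 4: record percent growth.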 Calls of active or inactive are those of the source. Rule for the calls: active = growth percent below 10; inactive = the rest.

system: SF-295 CNS; assay: NCI-60 one-dose screen, 48 h (100 = growth as untreated, 0 = no growth, -100 = all killed); conditions: 10 µM unless noted

Compound	growth
CC(c1cc(Cl)ccc1O)c1cc(Cl)ccc1O	45.9% (inactive)
COc1cc2c(cc1OCCCOc1ccc(-c3cc4ccccc4c4ccccc34)cc1)N=C[C@@H]1CCCN1C2=O	-64.6% (active)
COc1cc2c(cc1OCCCCCn1c(-c3ccc(OCc4ccccc4)cc3)nc3cc(N4CCOCC4)ccc31)N=C[C@@H]1CCCN1C2=O	7.34% (active)
CSc1ccc2c(c1)N(CCC1CCCCN1C)c1ccccc1S2 (stereo unspecified)	58.4% (inactive)
O=C(CSc1nnc(Nc2ccccc2)s1)NCCc1ccc(F)cc1	102% (inactive)
CCC(c1ccccc1)c1noc(CCN(CC)CC)n1 (stereo unspecified)	108% (inactive)
Cn1c(=O)c2c(nc(Br)n2CCC(=O)Nc2ccc(F)cc2)n(C)c1=O	104% (inactive)
CCC1=C(c2ccc(OC)cc2)C(C)Oc2cc(OC(C)=O)ccc21 (stereo unspecified)	99.4% (inactive)
O=C1C2C3C=CC(O3)C2C(=O)N1Nc1ccccc1 (stereo unspecified)	107% (inactive)
Cc1cc(C)n2nc(SCC(=O)Nc3sc4c(c3C(N)=O)CCC4)nc2n1	101% (inactive)
COc1ccc(Nc2ccnc(NCCCNc3ccnc4cc(Cl)ccc34)n2)cc1	-82.2% (active)
CCC1=C(c2ccc(OC)cc2)C(C)(C)Oc2c1ccc(O)c2CN1CCCC1	-44% (active)
CN(C)c1ccc(/C=C(\C#N)c2nc3ccccc3c(=O)[nH]2)cc1	92.9% (inactive)
Cc1cccc(Cl)c1NC(=O)c1ccc2nc(NC(=O)NC3CC(C)(C)NC(C)(C)C3)sc2c1	79.7% (inactive)
CCC(=O)Nc1ccccc1C#C/C=C\C#Cc1ccccc1C(F)(F)F	28.8% (inactive)
Nc1ccc2c3c(cccc13)-c1ccccc1-2	102% (inactive)
CC[C@]1(O)CC2CN(CCc3c([nH]c4ccccc34)[C@@](C(=O)OC)(c3cc4c(cc3OC)N(C)[C@H]3[C@@](O)(C(=O)OC)[C@H](OC(C)=O)[C@]5(CC)C=CCN6CC[C@]43[C@@H]65)C2)C1 (stereo partly specified)	12.2% (inactive)
COc1ccc(/C=N/NC(=O)c2ccc(S(C)(=O)=O)cc2)cc1OC	100% (inactive)

Compound	growth
C=CCCCCCCCCC(=O)[O][Sn]([CH2]CCC)([CH2]CCC)[CH2]CCC	-85.4% (active)
Cc1cc(CC(=O)O)n(C)c1C(=O)c1ccc(Cl)cc1	93.1% (inactive)
Fc1ccc(-c2nnc(/C=C/c3cn(-c4ccccc4)nc3-c3ccccc3)o2)cc1	94.4% (inactive)
COC(=O)[C@]12CC[C@@H](C)[C@H](C)[C@@H]1C1=CC[C@@H]3[C@@]4(C)C=C(O)C(=O)[C@@]5(C)COC(=C54)C[C@@]3(C)[C@]1(C)CC2	-57.4% (active)
Nc1ccc(S(=O)(=O)Nc2ncccn2)cc1	104% (inactive)
CC1CC(C)/C(=N/NC(N)=O)C(C(O)CC2CCC(=O)NC2=O)C1 (stereo unspecified)	-9.66% (active)
O=C(/C=C/c1cc2ccccc2[nH]c1=O)c1ccc(Cl)cc1	42.7% (inactive)
CSc1nc2c(c(=O)[nH]1)C(c1ccc(Cl)cc1)C1=C(N2)/C(=C/c2ccc(Cl)cc2)CNC1 (stereo unspecified)	69.3% (inactive)
ClC1=C(Cl)C(Cl)=C(Cl)C1=Cc1ccc(Cl)cc1	34.2% (inactive)
O=C1C(Cl)=C(N=Nc2c(Cl)c(O)c3ccccc3c2O)C(=O)c2ccccc21	33.2% (inactive)
N#Cc1cnc2cc(OC[C@H](O)CO)c(NC(=O)CC3CSSC3)cc2c1Nc1ccc(OCc2cccc(F)c2)c(Cl)c1	-82.1% (active)
CN(CC(=O)Nc1nc2ccccc2[nH]1)S(=O)(=O)c1ccc(Cl)cc1	38.4% (inactive)
COC(=O)[C@]12CC[C@@H](C)[C@H](C)[C@@H]1C1=CC[C@@H]3[C@@]4(C)C[C@@H](OC(=O)c5ccco5)[C@H](O)[C@@](C)(CO)[C@@H]4[C@H](O)C[C@@]3(C)[C@]1(C)CC2	-98.3% (active)
Fc1ccc(-c2nc(Nc3ccc(-c4nc5ccccc5[nH]4)cc3)nc(N3CCOCC3)n2)cc1	-94.4% (active)
CO[C@H]1/C=C/O[C@@]2(C)Oc3c(C)c(O)c4c(O)c(c(/C=N/N5CCN(C)CC5)c(O)c4c3C2=O)NC(=O)/C(C)=C\C=C\C(C)[C@H](O)[C@@H](C)[C@@H](O)[C@@H](C)[C@@H](OC(C)=O)[C@@H]1C (stereo partly specified)	98.8% (inactive)
Cc1cc(C(C)(C)C)cc(C)c1CC1=NCCN1	96.3% (inactive)
COc1ccc(-c2csc(NC(=O)c3cc(OC)c(OC)c(OC)c3)n2)cc1	91.9% (inactive)

system: SF-539 CNS; assay: as above; conditions: 10 µM unless noted

Compound	growth
COc1cc2c(cc1OCCCOc1ccc(-c3cc4ccccc4c4ccccc34)cc1)N=C[C@@H]1CCCN1C2=O	-57.6% (active)
COc1cc2c(cc1OCCCCCn1c(-c3ccc(OCc4ccccc4)cc3)nc3cc(N4CCOCC4)ccc31)N=C[C@@H]1CCCN1C2=O	11% (inactive)
O=C(CSc1nnc(Nc2ccccc2)s1)NCCc1ccc(F)cc1	96.4% (inactive)
CCC(c1ccccc1)c1noc(CCN(CC)CC)n1 (stereo unspecified)	101% (inactive)
Cn1c(=O)c2c(nc(Br)n2CCC(=O)Nc2ccc(F)cc2)n(C)c1=O	98.7% (inactive)
CCC1=C(c2ccc(OC)cc2)C(C)Oc2cc(OC(C)=O)ccc21 (stereo unspecified)	84.3% (inactive)
Cc1cc(C)n2nc(SCC(=O)Nc3sc4c(c3C(N)=O)CCC4)nc2n1	90.8% (inactive)
COc1ccc(Nc2ccnc(NCCCNc3ccnc4cc(Cl)ccc34)n2)cc1	-100% (active)
Oc1[nH]c2ccccc2c1/C=c1/ccc2c(c1)N=C(c1cc(F)cc(F)c1)N=2	90.7% (inactive)
CCC1=C(c2ccc(OC)cc2)C(C)(C)Oc2c1ccc(O)c2CN1CCCC1	69.3% (inactive)
CN(C)c1ccc(/C=C(\C#N)c2nc3ccccc3c(=O)[nH]2)cc1	93.6% (inactive)
Cc1cccc(Cl)c1NC(=O)c1ccc2nc(NC(=O)NC3CC(C)(C)NC(C)(C)C3)sc2c1	41.8% (inactive)
CCC(=O)Nc1ccccc1C#C/C=C\C#Cc1ccccc1C(F)(F)F	55% (inactive)
COc1ccc(/C=N/NC(=O)c2ccc(S(C)(=O)=O)cc2)cc1OC	105% (inactive)
C=CCCCCCCCCC(=O)[O][Sn]([CH2]CCC)([CH2]CCC)[CH2]CCC	-84.1% (active)
Fc1ccc(-c2nnc(/C=C/c3cn(-c4ccccc4)nc3-c3ccccc3)o2)cc1	89.1% (inactive)
COC(=O)[C@]12CC[C@@H](C)[C@H](C)[C@@H]1C1=CC[C@@H]3[C@@]4(C)C=C(O)C(=O)[C@@]5(C)COC(=C54)C[C@@]3(C)[C@]1(C)CC2	-91.4% (active)
ClC1=C(Cl)C(Cl)=C(Cl)C1=Cc1ccc(Cl)cc1	91.2% (inactive)
O=C1C(Cl)=C(N=Nc2c(Cl)c(O)c3ccccc3c2O)C(=O)c2ccccc21	96.2% (inactive)
N#Cc1cnc2cc(OC[C@H](O)CO)c(NC(=O)CC3CSSC3)cc2c1Nc1ccc(OCc2cccc(F)c2)c(Cl)c1	-85.8% (active)
CN(CC(=O)Nc1nc2ccccc2[nH]1)S(=O)(=O)c1ccc(Cl)cc1	88.5% (inactive)
COC(=O)[C@]12CC[C@@H](C)[C@H](C)[C@@H]1C1=CC[C@@H]3[C@@]4(C)C[C@@H](OC(=O)c5ccco5)[C@H](O)[C@@](C)(CO)[C@@H]4[C@H](O)C[C@@]3(C)[C@]1(C)CC2	-90.1% (active)
Fc1ccc(-c2nc(Nc3ccc(-c4nc5ccccc5[nH]4)cc3)nc(N3CCOCC3)n2)cc1	-92.7% (active)
COc1ccc(-n2nnc(C(=O)O)c2-c2cc(OC)c(OC)c(OC)c2)cc1	103% (inactive)
O=C(Nc1ccc(OCc2nnc(-c3ccccc3)o2)c(F)c1)Nc1ccc(Cl)c(C(F)(F)F)c1	36.1% (inactive)
COc1ccc(-c2csc(NC(=O)c3cc(OC)c(OC)c(OC)c3)n2)cc1	112% (inactive)
